According to the supplement of paper PMC8975748:
Structures can show the parent of a compound that is named as a salt. ± gives the standard deviation of the averaged measurements.

Tests used:
[1] = test system: Saccharomyces cerevisiae BY4741 SeMeCo community; experiment: z-score of prototroph abundance vs DMSO median; higher = larger share of this subpopulation than in DMSO controls; settings: 10 µM; 24 h; SM minimal medium; subpopulation (auxotrophy): Prototroph
How it was run: (§1)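 Automated confocal microscopy of paraformaldehyde-fixed cells was used to follow a Saccharomyces cerevisiae BY4741 community carrying four plasmids, each restoring one auxotrophy and encoding a distinct fluorescent protein. The community was pre-grown overnight to OD600 1.0, diluted to 0.3, and added at 70 µl to 384-well plates acoustically predosed with library drugs (10 µM final) for 24 h of growth in minimal SM medium. Single-auxotroph fluorescent strains set thresholds and autofluorescence correction, and each subpopulation's abundance was scored as a z-score against the vehicle-well median.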

[2] = test system: Saccharomyces cerevisiae BY4741 SeMeCo community; experiment: z-score of subpopulation abundance vs DMSO median, subpopulation auxotrophic for M; higher = larger share of this subpopulation than in DMSO controls; settings: 10 µM; 24 h; SM minimal medium; subpopulation (auxotrophy): M
How it was run: as §1

[3] = test system: Saccharomyces cerevisiae BY4741 SeMeCo community; experiment: z-score of subpopulation abundance vs DMSO median, subpopulation auxotrophic for L; higher = larger share of this subpopulation than in DMSO controls; settings: 10 µM; 24 h; SM minimal medium; subpopulation (auxotrophy): L
How it was run: as §1

[4] = test system: Saccharomyces cerevisiae BY4741 SeMeCo community; experiment: z-score of subpopulation abundance vs DMSO median, subpopulation auxotrophic for U; higher = larger share of this subpopulation than in DMSO controls; settings: 10 µM; 24 h; SM minimal medium; subpopulation (auxotrophy): U
How it was run: as §1

[5] = test system: Saccharomyces cerevisiae BY4741 SeMeCo community; experiment: z-score of subpopulation abundance vs DMSO median, subpopulation auxotrophic for H; higher = larger share of this subpopulation than in DMSO controls; settings: 10 µM; 24 h; SM minimal medium; subpopulation (auxotrophy): H
How it was run: as §1

[6] = test system: Saccharomyces cerevisiae BY4741 SeMeCo community; experiment: z-score of subpopulation abundance vs DMSO median, subpopulation auxotrophic for LU; higher = larger share of this subpopulation than in DMSO controls; settings: 10 µM; 24 h; SM minimal medium; subpopulation (auxotrophy): LU
How it was run: as §1

[7] = test system: Saccharomyces cerevisiae BY4741 SeMeCo community; experiment: z-score of subpopulation abundance vs DMSO median, subpopulation auxotrophic for LM; higher = larger share of this subpopulation than in DMSO controls; settings: 10 µM; 24 h; SM minimal medium; subpopulation (auxotrophy): LM
How it was run: as §1

[8] = test system: Saccharomyces cerevisiae BY4741 SeMeCo community; experiment: z-score of subpopulation abundance vs DMSO median, subpopulation auxotrophic for HM; higher = larger share of this subpopulation than in DMSO controls; settings: 10 µM; 24 h; SM minimal medium; subpopulation (auxotrophy): HM
How it was run: as §1

[9] = test system: Saccharomyces cerevisiae BY4741 SeMeCo community; experiment: z-score of subpopulation abundance vs DMSO median, subpopulation auxotrophic for HU; higher = larger share of this subpopulation than in DMSO controls; settings: 10 µM; 24 h; SM minimal medium; subpopulation (auxotrophy): HU
How it was run: as §1

[10] = test system: Saccharomyces cerevisiae BY4741 SeMeCo community; experiment: z-score of subpopulation abundance vs DMSO median, subpopulation auxotrophic for UM; higher = larger share of this subpopulation than in DMSO controls; settings: 10 µM; 24 h; SM minimal medium; subpopulation (auxotrophy): UM
How it was run: as §1

[11] = test system: Saccharomyces cerevisiae BY4741 SeMeCo community; experiment: z-score of subpopulation abundance vs DMSO median, subpopulation auxotrophic for HLU; higher = larger share of this subpopulation than in DMSO controls; settings: 10 µM; 24 h; SM minimal medium; subpopulation (auxotrophy): HLU
How it was run: as §1

[12] = test system: Saccharomyces cerevisiae BY4741 SeMeCo community; experiment: z-score of subpopulation abundance vs DMSO median, subpopulation auxotrophic for HUM; higher = larger share of this subpopulation than in DMSO controls; settings: 10 µM; 24 h; SM minimal medium; subpopulation (auxotrophy): HUM
How it was run: as §1

[13] = test system: Saccharomyces cerevisiae BY4741 SeMeCo community; experiment: z-score of subpopulation abundance vs DMSO median, subpopulation auxotrophic for LUM; higher = larger share of this subpopulation than in DMSO controls; settings: 10 µM; 24 h; SM minimal medium; subpopulation (auxotrophy): LUM
How it was run: as §1

[14] = test system: Saccharomyces cerevisiae BY4741 SeMeCo community; experiment: z-score of subpopulation abundance vs DMSO median, subpopulation auxotrophic for HLUM; higher = larger share of this subpopulation than in DMSO controls; settings: 10 µM; 24 h; SM minimal medium; subpopulation (auxotrophy): HLUM
How it was run: as §1

[15] = test system: Saccharomyces cerevisiae BY4741 SeMeCo community; experiment: z-score of subpopulation abundance vs DMSO median, subpopulation auxotrophic for HL; higher = larger share of this subpopulation than in DMSO controls; settings: 10 µM; 24 h; SM minimal medium; subpopulation (auxotrophy): HL
How it was run: as §1

[16] = test system: Saccharomyces cerevisiae BY4741 SeMeCo community; experiment: mean cell size (pixel area) (pixels); higher = larger cells; settings: 10 µM; 24 h; SM minimal medium
How it was run: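 Plates of 384 wells were acoustically predosed with drug at a final 10 µM in SM medium, and 70 µl of a Saccharomyces cerevisiae BY4741 preculture diluted from OD600 = 1.0 to OD600 = 0.3 was added for 24 h. The yeast formed a four-plasmid fluorescent community in which each plasmid complements one auxotrophy and carries a fluorescent marker. Fixed cells were imaged by automated confocal microscopy and analysed in Harmony for mean cell pixel area per well. Values are means of 3 replicates. Same SeMeCo high-content imaging drug screen: Selleck FDA-approved drugs at 10 µM, 24 h in SM medium, 384-well plates, 3 replicates.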

[17] = test system: Saccharomyces cerevisiae BY4741 SeMeCo community; experiment: z-score of subpopulation abundance vs DMSO median, subpopulation auxotrophic for HLM; higher = larger share of this subpopulation than in DMSO controls; settings: 10 µM; 24 h; SM minimal medium; subpopulation (auxotrophy): HLM
How it was run: as §1

Row | SMILES | z-score of prototroph abundance [1] | z-score of subpopulation abundance [2] | z-score of subpopulation abundance [3] | z-score of subpopulation abundance [4] | z-score of subpopulation abundance [5] | z-score of subpopulation abundance [6] | z-score of subpopulation abundance [7] | z-score of subpopulation abundance [8] | z-score of subpopulation abundance [9] | z-score of subpopulation abundance [10] | z-score of subpopulation abundance [11] | z-score of subpopulation abundance [12] | z-score of subpopulation abundance [13] | z-score of subpopulation abundance [14] | z-score of subpopulation abundance [15] | mean cell size [16] | z-score of subpopulation abundance [17]
1 | NC[C@H]1O[C@H](O[C@H]2[C@H](O[C@@H]3O[C@H](CO)[C@@H](O)[C@H]3O)[C@@H](O)[C@H](N)C[C@@H]2N)[C@H](N)[C@@H](O)[C@@H]1O [Ribostamycin Sulfate] | 0.31 | -0.49 | -0.39 | 0.39 | -0.21 | 0.09 | -0.67 | 0.04 | -0.5 | 0.36 | -0.07 | 0.24 | -0.84 | 0.36 |  |  | 
2 | Cc1nc(Nc2ccc(F)cc2)nc(N2CCc3ccccc3C2C)c1C (centres undefined) [Revaprazan Hydrochloride] | -0.48 | -0.84 | 0.02 |  |  | 0.2 | 0.05 | -0.33 | 0.79 | 1.11 | -0.07 | 0.45 | 0.27 | 0.14 | 0.35 |  | 
3 | COc1ccc(C(Cl)=C(c2ccc(OC)cc2)c2ccc(OC)cc2)cc1 [Chlorotrianisene] | -0.67 | 1.26 |  | 0.17 | 1.21 | 0.41 | 1.34 | 1.06 | 0.01 |  | 1.95 | 0.82 | 0.76 | 1.18 | 0.2 | 12.6 ± 0.13 | 3.27
4 | CN[C@@H]1[C@H](O)[C@H](NC)[C@H]2O[C@@]3(O)C(=O)C[C@@H](C)O[C@H]3O[C@@H]2[C@H]1O [Spectinomycin 2HCl] | -0.2 | -0.21 |  | 0.77 | -0.79 | -0.16 | -1.03 | -0.56 | 0.25 | 0.51 | 0.02 | -0.21 | -0.18 | -0.32 | -0.34 | 12.6 ± 0.18 | -0.57
5 | CC1(C)S[C@@H]2[C@H](NC(=O)[C@H](N)c3ccccc3)C(=O)N2[C@H]1C(=O)OCOC(=O)[C@@H]1N2C(=O)C[C@H]2S(=O)(=O)C1(C)C [Sultamicillin Tosylate] | -0.54 | 0.72 |  | 0.67 | -0.32 | -0.03 | -0.09 | 0.76 | 0.19 | 0.25 | -0.45 | 0.26 | -0.41 | -0.64 | 0.21 | 12.28 ± 0.1 | -0.09
6 | CC[N+](CC)(CC)CCOc1cccc(OCC[N+](CC)(CC)CC)c1OCC[N+](CC)(CC)CC [Gallamine Triethiodide] | 0.05 | 0.42 | -0.79 | 0.76 | -0.16 | 0.16 |  | -0.01 | 0.25 | 0.33 | 0.07 | 0.25 |  | -0.08 | -1.15 | 12.6 ± 0.14 | 
7 | CCOC(=O)C1=C[C@]2(CC)CCCN3CCc4c(n1c1ccccc41)[C@@H]32 [Vinpocetine] | -0.9 | 2.07 |  | 0.11 | -0.46 | 0.81 | 0.73 | 0.55 | -0.02 | 1.1 | -0.1 | 0.65 | 0.25 | 0.54 | 0.11 | 12.3 ± 0.23 | 0.39
